Bioassay records (PubChem)
CR mimetic SO – yeast age-related superoxide inhibition as caloric restriction mimetic; S. cerevisiae aged cells, superoxide DHE fluorescence; active compounds read low; 330,000 compounds, 0.18% hits; superoxide response (% of plate mean), % at 10 µM; AID 2690;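 active = superoxide response under a set limit, about three screen SD below normal, cut at about 65% in these data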;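 also: yeast aged for seven days with compound at 30 °C before DHE staining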
HTR5A ag – activates human HTR5A in OPRM1-OPRD1 agonist counter-screen; P47898; HTR5A agonist assay, luminescence, cell-based; activation, % at 9.3 µM; 340,000 compounds, 0.61% hits; AID 504692; in the data active = activation mostly above about 9.5%, no sharp cut-off; inactive = mostly below about 7.6%
Target sequence (P47898 whole entry, looked up): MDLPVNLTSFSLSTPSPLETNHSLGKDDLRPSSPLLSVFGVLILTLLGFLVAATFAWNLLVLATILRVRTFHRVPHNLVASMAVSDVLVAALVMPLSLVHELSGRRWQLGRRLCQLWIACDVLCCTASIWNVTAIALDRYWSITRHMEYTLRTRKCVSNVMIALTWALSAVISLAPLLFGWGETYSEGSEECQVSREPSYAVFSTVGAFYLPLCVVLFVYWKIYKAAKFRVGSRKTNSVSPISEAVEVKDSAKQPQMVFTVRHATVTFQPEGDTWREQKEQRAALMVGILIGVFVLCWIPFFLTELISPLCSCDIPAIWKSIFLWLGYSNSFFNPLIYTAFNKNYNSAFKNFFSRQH
MOR-DOR ag – agonists of human mu-delta opioid receptor heterodimerization. AID 504326. P35372+P41143. cells, OPRM1-OPRD1 heterodimerization, luminescence. 340,000 compounds, 0.3% hits. activation, % at 9.3 µM
OPRM1-OPRD1 inv – mu-delta opioid heterodimer inverse agonism; inhibition, % at 9.3 µM; 340,000 compounds, 0.21% hits; P35372+P41143; cell-based MOR-DOR heterodimer luminescence; in the data active = inhibition above about 22%, passing the limit was not always enough
PvdQ inh – P. aeruginosa PvdQ acylase inhibition | purified PvdQ acylase, fluorescence plate reader | inhibition, % at 10 µM | 340,000 compounds, 0.063% hits; in the data active = inhibition above about 30%, passing the limit was not always enough
HTR5A inv ctr – HTR5A inverse agonism, opioid heterodimer counter-screen. P47898. HTR5A cell line, luminescence. inhibition, % at 9.3 µM. 340,000 compounds, 0.083% hits; in the data active = inhibition mostly above about 23%, no sharp cut-off; inactive = mostly below about 18%
MOR-DOR ag conf – confirmation of human OPRM1-OPRD1 heterodimerization agonists | shares compounds with MOR-DOR ag | cells, MOR-DOR heterodimerization, luminescence complementation | activation, % at 9.3 µM | 830 compounds, 45% hits | AID 504904
HTR5A ag ctr2 – counter-screen for OPRM1-OPRD1 agonists: human HTR5A agonism; shares compounds with MOR-DOR ag; HTR5A agonist counterscreen, cell luminescence; activation, % at 9.3 µM; 830 compounds, 8% hits; AID 504905; in the data active = activation above about 17%
Each line names hits and unclear results; the compound was inactive in the other large screens (follow-up assays come after a bar, where shown). Shown are actives, neighbours in structure and some others; about 1.3% of the full set was active somewhere. Rule as the data show it, unless noted: active = activation above about 18%; inactive = the rest.

COc1cc(NC(=O)C2CCN(c3cnccn3)CC2)cc(OC)c1OC	none
O=C1C=C(NCCc2cc(Br)c(O)c(Br)c2)C(=O)c2ncccc21	MOR-DOR ag 36 (no result: CR mimetic SO) | MOR-DOR ag conf inactive | HTR5A ag ctr2 inactive
Cc1cc(C)c2nc(NNC(=O)c3ccc(S(=O)(=O)N4CC(C)CC(C)C4)cc3)sc2c1 (stereo unspecified)	none
CCOC(=O)C1(CCOc2ccccc2)CCN(Cc2cc(OC)ccc2OC)CC1	MOR-DOR ag 53 | MOR-DOR ag conf inactive | HTR5A ag ctr2 17
Cc1ccccc1Nc1nc(N)nc(C)c1Br	none (no result: CR mimetic SO)
Cc1ccc(NC(=O)CCN2CCC(C)CC2)cc1	none
O=C(N/N=C/c1c(O)ccc2ccccc12)c1ccc(Br)o1	MOR-DOR ag 24 | MOR-DOR ag conf inactive | HTR5A ag ctr2 inactive
CCNC(=O)OCCC12CC3CC(CC(C3)C1)C2	none
Cc1ccc(-n2ncc3c(=O)n(CC(=O)N4CCN(C(=O)c5ccco5)CC4)cnc32)cc1	none
Cc1cc(/C=C(\C#N)c2nc3ccccc3[nH]2)c(C)n1C	HTR5A ag 13, MOR-DOR ag 27 | MOR-DOR ag conf inactive | HTR5A ag ctr2 inactive
COc1ccc(CCN2CC(C(=O)N(C)CC(=O)Nc3cccc(F)c3)CC2=O)cc1OC (stereo unspecified)	none
Cc1c2cnn(CC(=O)Nc3c(F)c(F)cc(F)c3F)c(=O)c2c(C)n1Cc1ccccc1F	MOR-DOR ag 35 | MOR-DOR ag conf 34 | HTR5A ag ctr2 31
CN(C)C(CNC(=S)Nc1ccccc1Cl)c1cccnc1 (stereo unspecified)	MOR-DOR ag 407 | MOR-DOR ag conf 387 | HTR5A ag ctr2 inactive
CC1CCCC(C)N1C(=O)c1ccc(S(=O)(=O)NCc2ccco2)cc1 (stereo unspecified)	none
Clc1ccccc1CN1CCN(CCCc2ccccc2)CC1	none (no result: CR mimetic SO)
O=C(NCc1ccco1)c1cc2n(n1)C(C(F)(F)F)CC(c1ccc(Br)cc1)N2 (stereo unspecified)	MOR-DOR ag 19 | MOR-DOR ag conf inactive | HTR5A ag ctr2 inactive
O=C(NC1CCCCCCC1)c1ccccc1O	none
CSc1ccccc1NC(=O)Nc1ccc(Cl)cc1	MOR-DOR ag 26 | MOR-DOR ag conf inactive | HTR5A ag ctr2 inactive
CC(=O)c1ccc(NS(=O)(=O)c2ccc3c(c2)CCC(=O)N3)cc1	none
Cc1ccc(C)c(SCC(=O)N(C)CC(=O)Nc2ccc(N3CCOCC3)cc2)c1	none
CCN(CC)CCn1c2ccccc2c(=O)c2c(O)ccc(O)c21	MOR-DOR ag 19 (no result: CR mimetic SO) | MOR-DOR ag conf inactive | HTR5A ag ctr2 inactive
CC(OC(=O)c1n[nH]c2ccccc12)C(=O)Nc1ccccc1[N+](=O)[O-] (stereo unspecified)	MOR-DOR ag 32 | MOR-DOR ag conf inactive | HTR5A ag ctr2 inactive
COc1ccc(NC(=O)CN2CCc3ccccc3C2)cc1S(=O)(=O)N1CCOCC1	MOR-DOR ag 51 | MOR-DOR ag conf inactive | HTR5A ag ctr2 inactive
CC/C(=N\NC(=O)c1ccc(CN(C)S(=O)(=O)c2ccc(C)cc2)cc1)c1ccc(OC(F)F)cc1	MOR-DOR ag 31 | MOR-DOR ag conf inactive | HTR5A ag ctr2 inactive
Cc1ccc(C(=O)NCc2ccccn2)cc1S(=O)(=O)N1CCCCC1	none
O=C1C(Nc2ccc(O)cc2)=C/C(=N/S(=O)(=O)c2cccs2)c2ccccc21	MOR-DOR ag 24 (no result: CR mimetic SO) | MOR-DOR ag conf inactive | HTR5A ag ctr2 inactive
NS(=O)(=O)c1ccc(N2CCOCC2)c(C(=O)NCc2ccc3c(c2)OCO3)c1	none (no result: CR mimetic SO)
CN(C)C(CNC(=S)Nc1cccc(Cl)c1)c1cccnc1 (stereo unspecified)	MOR-DOR ag 324 | MOR-DOR ag conf 331 | HTR5A ag ctr2 inactive
CN(C)c1ccc(/C=C/c2ccc3ccccc3n2)cc1	none
COc1ccc(-c2nn(-c3ccccc3)cc2CNCc2cccnc2)c(F)c1	MOR-DOR ag 21 | MOR-DOR ag conf inactive | HTR5A ag ctr2 inactive
S=C(NCc1ccncc1)Nc1cccc(Cl)c1	none
Oc1ccccc1N1CCN(C(c2ccccc2)c2ccccc2)CC1	MOR-DOR ag 27 | MOR-DOR ag conf 23 | HTR5A ag ctr2 inactive
Cc1ccc(N2CCN(c3ccc(NCc4nc5ccccc5n4C)cc3)CC2)cc1	MOR-DOR ag 283 | MOR-DOR ag conf 46 | HTR5A ag ctr2 30
CCOC(=O)C1(CC2CC2)CCN(Cc2ccc3cccc(F)c3n2)CC1	MOR-DOR ag 24 | MOR-DOR ag conf 28 | HTR5A ag ctr2 inactive
OCC1(CCc2ccccc2)CCN(Cc2cc(F)ccc2-n2cccn2)CC1	MOR-DOR ag 78 | MOR-DOR ag conf 92 | HTR5A ag ctr2 inactive
O=C(NCCc1ccccc1)C(c1cccs1)N(C(=O)CCl)c1ccc(Cl)cc1 (stereo unspecified)	HTR5A ag 32, MOR-DOR ag 87 | MOR-DOR ag conf inactive | HTR5A ag ctr2 inactive
N#CC1CC(c2ccccc2)Nc2cc(Cl)ccc2N1 (stereo unspecified)	none
COc1ccc(-n2cc(-c3ccccc3)c3c(N4CCN(CCO)CC4)ncnc32)cc1	none
CN(C)C(CNC(=O)NC1CCCCC1)c1cccnc1 (stereo unspecified)	MOR-DOR ag 158 | MOR-DOR ag conf 148 | HTR5A ag ctr2 inactive
Cc1cc(Cl)ccc1OCC(=O)N[C@@H](Cc1ccccc1)c1nc2ccccc2[nH]1	MOR-DOR ag 24 | MOR-DOR ag conf 44 | HTR5A ag ctr2 inactive
O=C(NCc1ccccn1)c1ccc(Cn2c(=S)[nH]c3ccc(Br)cc3c2=O)cc1	none
Cc1ccc(Cn2c(=N)n(CC(O)COc3ccccc3)c3ccccc32)cc1 (stereo unspecified)	MOR-DOR ag 24 | MOR-DOR ag conf 61 | HTR5A ag ctr2 inactive
CCCCCCSc1cc(-c2nc3cc(C)ccn3c2NCCCC)ccc1OC	none
Cc1cccc(CC(=O)NCCN2CCCCC2)c1	none
O=C(NCC1CCCN1S(=O)(=O)c1cccs1)c1cccc([N+](=O)[O-])c1 (stereo unspecified)	none
COc1ccccc1NC(=O)Nc1nc(CC(=O)N2CCN(c3ccccc3OC)CC2)cs1	none
COc1ccc(CNCc2cn(-c3cccc(F)c3)nc2-c2ccc(C)o2)cc1	MOR-DOR ag 120 | MOR-DOR ag conf inactive | HTR5A ag ctr2 inactive
Cc1ccc(C)c(NC(=O)COC(=O)COc2cccc3c2OC(C)(C)C3)c1	none
CCOc1ccc(NC(=O)CSc2nc3ccccc3nc2N2CCOCC2)cc1	none
CCOC(=O)C1(CCOC)CCN(Cc2ccccc2-c2ccco2)CC1	MOR-DOR ag 130 | MOR-DOR ag conf 33 | HTR5A ag ctr2 inactive
O=P(CCCCCCCCCP(=O)(c1ccccc1)c1ccccc1)(c1ccccc1)c1ccccc1	MOR-DOR ag 21 | MOR-DOR ag conf inactive | HTR5A ag ctr2 inactive
S=C(NNc1ccnc2cc(Cl)ccc12)Nc1ccccc1Cl	none
